# Data from ChEMBL document CHEMBL1961873, “Compounds: GSK PKIS; Assays: Nanosyn kinase panel” (2012).
# Key:
# [1] = target: T1, Tyrosine-protein kinase receptor TYRO3 (Homo sapiens) (UniProt Q06418); details: at 1 µM
# T1 sequence (whole entry): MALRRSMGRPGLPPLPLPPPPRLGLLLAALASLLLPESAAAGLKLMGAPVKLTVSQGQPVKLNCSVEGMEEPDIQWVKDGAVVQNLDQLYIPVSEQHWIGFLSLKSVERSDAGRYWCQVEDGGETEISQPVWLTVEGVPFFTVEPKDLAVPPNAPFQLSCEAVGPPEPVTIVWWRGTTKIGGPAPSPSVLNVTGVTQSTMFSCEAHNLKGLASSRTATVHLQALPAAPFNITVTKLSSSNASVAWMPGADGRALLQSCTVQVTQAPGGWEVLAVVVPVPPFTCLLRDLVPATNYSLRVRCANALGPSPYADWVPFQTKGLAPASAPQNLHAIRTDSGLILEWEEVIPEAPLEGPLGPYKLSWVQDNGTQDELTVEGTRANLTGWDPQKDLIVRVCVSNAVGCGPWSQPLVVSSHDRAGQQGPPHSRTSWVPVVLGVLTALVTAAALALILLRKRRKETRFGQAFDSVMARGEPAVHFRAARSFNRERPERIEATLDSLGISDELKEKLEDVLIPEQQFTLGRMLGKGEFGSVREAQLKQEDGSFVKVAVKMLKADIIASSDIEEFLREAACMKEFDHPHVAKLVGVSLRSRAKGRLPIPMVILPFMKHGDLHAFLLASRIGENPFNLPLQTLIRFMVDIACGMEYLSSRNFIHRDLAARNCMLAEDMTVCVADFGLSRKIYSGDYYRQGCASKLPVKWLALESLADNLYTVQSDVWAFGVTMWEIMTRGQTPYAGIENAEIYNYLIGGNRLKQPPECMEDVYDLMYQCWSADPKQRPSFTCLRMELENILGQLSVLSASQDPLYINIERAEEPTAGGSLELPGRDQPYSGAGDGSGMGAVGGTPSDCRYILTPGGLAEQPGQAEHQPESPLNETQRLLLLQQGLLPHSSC
# [2] = target: Tyrosine-protein kinase Yes (Homo sapiens) (UniProt P07947); details: at 0.1 µM
# [3] = target: Tyrosine-protein kinase Yes (Homo sapiens) (UniProt P07947); details: at 1 µM
# [4] = target: T2, Tyrosine-protein kinase ZAP-70 (Homo sapiens) (UniProt P43403); details: at 0.1 µM
# T2 sequence (whole entry): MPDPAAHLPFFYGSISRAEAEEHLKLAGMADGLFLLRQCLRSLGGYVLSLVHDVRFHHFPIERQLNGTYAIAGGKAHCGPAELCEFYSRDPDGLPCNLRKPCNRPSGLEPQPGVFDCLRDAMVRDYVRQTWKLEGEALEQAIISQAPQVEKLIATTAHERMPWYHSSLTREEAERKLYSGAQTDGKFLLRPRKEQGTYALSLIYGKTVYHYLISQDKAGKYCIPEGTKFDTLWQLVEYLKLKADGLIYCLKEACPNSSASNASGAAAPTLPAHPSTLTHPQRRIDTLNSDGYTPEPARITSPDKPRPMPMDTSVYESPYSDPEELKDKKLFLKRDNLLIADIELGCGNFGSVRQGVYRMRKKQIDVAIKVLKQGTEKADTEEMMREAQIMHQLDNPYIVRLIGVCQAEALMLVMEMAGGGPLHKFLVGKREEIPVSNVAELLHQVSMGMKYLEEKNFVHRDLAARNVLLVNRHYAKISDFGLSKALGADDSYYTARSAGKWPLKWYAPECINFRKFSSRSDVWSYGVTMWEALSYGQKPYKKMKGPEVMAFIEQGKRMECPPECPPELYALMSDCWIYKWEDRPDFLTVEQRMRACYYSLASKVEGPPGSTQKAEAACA
# [5] = target: T2, Tyrosine-protein kinase ZAP-70 (Homo sapiens); details: at 1 µM
# [6] = target: Serine/threonine-protein kinase B-raf (Homo sapiens) (UniProt P15056); details: at 0.1 µM
# [7] = target: Serine/threonine-protein kinase B-raf (Homo sapiens) (UniProt P15056); details: at 1 µM
# [8] = system: Serine/threonine-protein kinase B-raf (Homo sapiens), P15056 [V600E]; details: at 0.1 µM
# [9] = system: Serine/threonine-protein kinase B-raf (Homo sapiens), P15056 [V600E]; details: at 1 µM
# [10] = target: RAF proto-oncogene serine/threonine-protein kinase (Homo sapiens) (UniProt P04049); details: at 0.1 µM
# [11] = target: RAF proto-oncogene serine/threonine-protein kinase (Homo sapiens) (UniProt P04049); details: at 1 µM
# [12] = target: T3, Interleukin-1 receptor-associated kinase 4 (Homo sapiens) (UniProt Q9NWZ3); details: at 0.1 µM
# T3 sequence (whole entry): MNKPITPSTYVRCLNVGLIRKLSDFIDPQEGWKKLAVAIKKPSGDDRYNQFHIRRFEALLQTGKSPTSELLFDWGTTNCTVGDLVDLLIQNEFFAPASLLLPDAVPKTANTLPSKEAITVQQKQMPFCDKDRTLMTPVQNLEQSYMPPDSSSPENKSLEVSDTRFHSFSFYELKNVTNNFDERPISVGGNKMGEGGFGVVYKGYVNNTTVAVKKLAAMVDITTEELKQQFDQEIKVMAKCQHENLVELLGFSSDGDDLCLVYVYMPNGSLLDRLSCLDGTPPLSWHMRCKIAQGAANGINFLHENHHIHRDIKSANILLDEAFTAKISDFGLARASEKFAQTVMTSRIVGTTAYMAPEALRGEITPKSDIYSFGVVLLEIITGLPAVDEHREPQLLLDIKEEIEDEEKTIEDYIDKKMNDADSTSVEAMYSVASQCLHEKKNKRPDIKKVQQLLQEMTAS
# [13] = target: T3, Interleukin-1 receptor-associated kinase 4 (Homo sapiens); details: at 1 µM
# [14] = target: Leucine-rich repeat serine/threonine-protein kinase 2 (Homo sapiens) (UniProt Q5S007); details: at 0.1 µM
# [15] = target: Leucine-rich repeat serine/threonine-protein kinase 2 (Homo sapiens) (UniProt Q5S007); details: at 1 µM
# [16] = system: Leucine-rich repeat serine/threonine-protein kinase 2 (Homo sapiens), Q5S007 [G2019S]; details: at 0.1 µM
# [17] = system: Leucine-rich repeat serine/threonine-protein kinase 2 (Homo sapiens), Q5S007 [G2019S]; details: at 1 µM
# Leucine-rich repeat serine/threonine-protein kinase 2 (Homo sapiens), Q5S007 [G2019S], sequence (Q5S007 whole entry G2019S): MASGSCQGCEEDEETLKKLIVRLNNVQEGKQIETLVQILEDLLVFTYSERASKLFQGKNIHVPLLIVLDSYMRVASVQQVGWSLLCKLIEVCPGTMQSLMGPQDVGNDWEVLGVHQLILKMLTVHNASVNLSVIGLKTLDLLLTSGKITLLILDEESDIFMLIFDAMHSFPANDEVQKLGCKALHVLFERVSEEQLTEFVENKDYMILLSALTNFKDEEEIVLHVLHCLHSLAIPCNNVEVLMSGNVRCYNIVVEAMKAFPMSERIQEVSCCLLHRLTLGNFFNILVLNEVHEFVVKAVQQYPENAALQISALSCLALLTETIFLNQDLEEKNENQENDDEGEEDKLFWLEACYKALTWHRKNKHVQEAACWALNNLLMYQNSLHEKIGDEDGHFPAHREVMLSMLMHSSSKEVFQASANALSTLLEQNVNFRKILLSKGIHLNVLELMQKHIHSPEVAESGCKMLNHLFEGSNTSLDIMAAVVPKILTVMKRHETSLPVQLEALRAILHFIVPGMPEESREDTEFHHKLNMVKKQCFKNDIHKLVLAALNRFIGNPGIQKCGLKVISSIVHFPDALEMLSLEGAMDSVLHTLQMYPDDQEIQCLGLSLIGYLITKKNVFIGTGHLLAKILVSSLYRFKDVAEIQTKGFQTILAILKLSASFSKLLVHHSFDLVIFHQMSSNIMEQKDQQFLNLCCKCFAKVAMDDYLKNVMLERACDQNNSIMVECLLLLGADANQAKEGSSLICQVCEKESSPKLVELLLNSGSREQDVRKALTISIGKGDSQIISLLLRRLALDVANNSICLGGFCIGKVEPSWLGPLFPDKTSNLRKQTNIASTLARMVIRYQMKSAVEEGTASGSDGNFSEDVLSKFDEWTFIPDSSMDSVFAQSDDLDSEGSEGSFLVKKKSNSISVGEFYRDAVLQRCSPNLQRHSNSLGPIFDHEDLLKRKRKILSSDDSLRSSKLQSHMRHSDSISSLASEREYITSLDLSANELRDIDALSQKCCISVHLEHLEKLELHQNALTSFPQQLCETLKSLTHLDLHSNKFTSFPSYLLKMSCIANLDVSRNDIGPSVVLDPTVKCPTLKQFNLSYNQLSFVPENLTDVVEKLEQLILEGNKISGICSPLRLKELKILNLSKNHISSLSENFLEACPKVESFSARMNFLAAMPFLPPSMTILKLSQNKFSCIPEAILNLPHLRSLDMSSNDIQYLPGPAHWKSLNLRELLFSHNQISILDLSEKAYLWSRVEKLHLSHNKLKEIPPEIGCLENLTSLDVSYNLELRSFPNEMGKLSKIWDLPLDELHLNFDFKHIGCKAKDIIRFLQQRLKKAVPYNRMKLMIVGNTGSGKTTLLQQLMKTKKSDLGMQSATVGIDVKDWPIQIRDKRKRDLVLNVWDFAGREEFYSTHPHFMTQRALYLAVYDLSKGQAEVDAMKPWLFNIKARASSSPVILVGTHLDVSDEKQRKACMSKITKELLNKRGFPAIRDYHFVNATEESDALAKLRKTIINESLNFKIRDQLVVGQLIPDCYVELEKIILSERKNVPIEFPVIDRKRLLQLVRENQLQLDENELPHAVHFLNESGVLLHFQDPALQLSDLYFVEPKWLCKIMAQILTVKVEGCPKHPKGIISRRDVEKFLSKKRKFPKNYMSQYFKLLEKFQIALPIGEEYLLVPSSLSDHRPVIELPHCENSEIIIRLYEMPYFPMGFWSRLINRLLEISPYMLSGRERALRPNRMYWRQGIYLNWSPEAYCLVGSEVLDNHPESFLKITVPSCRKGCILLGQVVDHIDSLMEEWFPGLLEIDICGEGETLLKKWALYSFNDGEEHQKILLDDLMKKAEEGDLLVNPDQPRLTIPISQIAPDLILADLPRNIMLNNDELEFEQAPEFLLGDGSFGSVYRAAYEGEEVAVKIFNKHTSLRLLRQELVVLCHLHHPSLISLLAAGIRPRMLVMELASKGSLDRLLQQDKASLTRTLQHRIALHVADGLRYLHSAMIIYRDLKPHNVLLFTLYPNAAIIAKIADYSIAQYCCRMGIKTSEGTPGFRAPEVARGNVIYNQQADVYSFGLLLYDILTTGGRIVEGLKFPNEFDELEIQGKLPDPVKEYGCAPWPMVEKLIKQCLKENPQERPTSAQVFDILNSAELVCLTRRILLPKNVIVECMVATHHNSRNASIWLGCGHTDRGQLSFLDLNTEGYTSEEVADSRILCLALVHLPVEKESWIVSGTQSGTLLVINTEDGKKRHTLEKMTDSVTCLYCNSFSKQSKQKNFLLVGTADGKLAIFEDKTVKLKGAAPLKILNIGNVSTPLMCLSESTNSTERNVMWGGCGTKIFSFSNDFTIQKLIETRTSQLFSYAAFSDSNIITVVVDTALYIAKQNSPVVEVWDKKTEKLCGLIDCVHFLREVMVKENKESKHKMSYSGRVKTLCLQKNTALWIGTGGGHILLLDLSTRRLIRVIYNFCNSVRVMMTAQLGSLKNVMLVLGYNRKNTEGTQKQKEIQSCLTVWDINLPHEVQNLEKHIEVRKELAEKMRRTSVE
# Serine/threonine-protein kinase B-raf (Homo sapiens), P15056 [V600E], sequence (P15056 whole entry V600E): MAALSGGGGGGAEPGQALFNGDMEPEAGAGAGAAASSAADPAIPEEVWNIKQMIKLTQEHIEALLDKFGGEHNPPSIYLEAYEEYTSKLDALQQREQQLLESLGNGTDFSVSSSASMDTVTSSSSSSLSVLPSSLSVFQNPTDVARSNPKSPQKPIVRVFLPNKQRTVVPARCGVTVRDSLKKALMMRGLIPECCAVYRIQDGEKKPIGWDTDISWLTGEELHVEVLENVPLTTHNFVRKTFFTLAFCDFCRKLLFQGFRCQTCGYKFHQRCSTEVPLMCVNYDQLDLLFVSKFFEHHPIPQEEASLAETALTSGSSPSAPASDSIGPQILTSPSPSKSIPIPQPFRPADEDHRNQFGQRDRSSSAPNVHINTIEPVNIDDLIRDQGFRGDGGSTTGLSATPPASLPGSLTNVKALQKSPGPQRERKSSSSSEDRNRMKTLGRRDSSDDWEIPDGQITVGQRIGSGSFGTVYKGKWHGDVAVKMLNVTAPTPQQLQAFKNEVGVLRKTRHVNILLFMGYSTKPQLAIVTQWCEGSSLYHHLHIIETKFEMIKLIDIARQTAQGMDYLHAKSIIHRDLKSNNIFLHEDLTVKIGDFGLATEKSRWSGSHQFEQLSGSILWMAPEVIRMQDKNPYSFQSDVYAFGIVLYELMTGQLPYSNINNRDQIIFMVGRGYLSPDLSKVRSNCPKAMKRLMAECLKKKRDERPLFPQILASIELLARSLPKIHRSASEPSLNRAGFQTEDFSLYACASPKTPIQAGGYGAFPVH
# Serine/threonine-protein kinase B-raf (Homo sapiens), sequence (P15056 whole entry): as the sequence (P15056 whole entry V600E) above, with E600V counted along it
# Tyrosine-protein kinase Yes (Homo sapiens), sequence (P07947 2-543 limits assumed): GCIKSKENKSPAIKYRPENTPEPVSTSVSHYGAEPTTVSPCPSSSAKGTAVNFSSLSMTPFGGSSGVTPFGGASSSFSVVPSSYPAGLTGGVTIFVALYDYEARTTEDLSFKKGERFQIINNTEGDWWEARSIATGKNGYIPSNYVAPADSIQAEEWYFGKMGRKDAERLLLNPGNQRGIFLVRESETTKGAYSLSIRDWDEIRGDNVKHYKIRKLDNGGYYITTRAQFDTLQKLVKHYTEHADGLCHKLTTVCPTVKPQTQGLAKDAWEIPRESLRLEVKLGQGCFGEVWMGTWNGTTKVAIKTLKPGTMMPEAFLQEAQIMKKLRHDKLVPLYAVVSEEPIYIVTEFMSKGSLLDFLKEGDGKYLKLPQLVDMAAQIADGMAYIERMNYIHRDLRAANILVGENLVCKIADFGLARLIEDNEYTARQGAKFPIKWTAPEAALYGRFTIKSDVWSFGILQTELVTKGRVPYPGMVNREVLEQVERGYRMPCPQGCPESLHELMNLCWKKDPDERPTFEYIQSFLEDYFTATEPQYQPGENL
# Leucine-rich repeat serine/threonine-protein kinase 2 (Homo sapiens), sequence (Q5S007 whole entry): as the sequence (Q5S007 whole entry G2019S) above, with S2019G counted along it
# RAF proto-oncogene serine/threonine-protein kinase (Homo sapiens), sequence (P04049 whole entry): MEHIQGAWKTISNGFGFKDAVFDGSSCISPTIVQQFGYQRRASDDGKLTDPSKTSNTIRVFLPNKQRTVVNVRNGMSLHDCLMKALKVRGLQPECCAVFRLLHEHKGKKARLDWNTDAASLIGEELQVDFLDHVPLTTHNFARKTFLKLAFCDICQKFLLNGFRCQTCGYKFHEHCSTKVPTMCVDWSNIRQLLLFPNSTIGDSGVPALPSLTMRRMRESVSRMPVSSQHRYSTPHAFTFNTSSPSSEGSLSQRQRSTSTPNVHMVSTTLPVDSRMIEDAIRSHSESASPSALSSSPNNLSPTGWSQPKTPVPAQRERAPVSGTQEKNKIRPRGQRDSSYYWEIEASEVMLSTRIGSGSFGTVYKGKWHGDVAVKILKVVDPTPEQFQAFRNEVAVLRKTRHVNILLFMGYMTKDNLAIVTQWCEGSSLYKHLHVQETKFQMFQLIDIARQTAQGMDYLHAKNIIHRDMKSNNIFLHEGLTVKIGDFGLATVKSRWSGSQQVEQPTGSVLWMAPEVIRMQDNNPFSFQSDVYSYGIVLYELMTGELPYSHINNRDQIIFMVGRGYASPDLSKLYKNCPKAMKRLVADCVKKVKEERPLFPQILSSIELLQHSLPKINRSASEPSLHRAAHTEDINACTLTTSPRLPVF
compound,measurement,setting,value
CCOc1nccc2c1nc(-c1nonc1N)n2CC,inhibition,[1],5.64%
same,inhibition,[2],2.27%
same,inhibition,[3],6.31%
same,inhibition,[4],2.73%
same,inhibition,[5],1.9%
same,inhibition,[6],2.88%
same,inhibition,[7],2.64%
same,inhibition,[8],3.44%
same,inhibition,[9],2.45%
same,inhibition,[10],-1.34%
same,inhibition,[11],1.42%
same,inhibition,[12],-2.37%
same,inhibition,[13],1.89%
same,inhibition,[14],3.98%
same,inhibition,[15],8.96%
same,inhibition,[16],5.55%
same,inhibition,[17],11.8%
Cc1ccc2c(-c3ccnc(Nc4ccc5c(c4)OCCO5)n3)c(-c3ccc(C(F)(F)F)cc3)nn2n1,inhibition,[1],2.41%
same,inhibition,[2],6.79%
same,inhibition,[3],46.8%
same,inhibition,[4],-2.2%
same,inhibition,[5],1.38%
same,inhibition,[6],0.83%
same,inhibition,[7],1.14%
same,inhibition,[8],0.62%
same,inhibition,[9],1.44%
same,inhibition,[10],4.51%
same,inhibition,[11],1.48%
same,inhibition,[12],-0.63%
same,inhibition,[13],-0.5%
same,inhibition,[14],2.01%
same,inhibition,[15],2.22%
same,inhibition,[16],2.87%
same,inhibition,[17],3.58%
Cc1ccc(O)cc1Nc1ccnc2ccc(S(C)(=O)=O)cc12,inhibition,[1],19.1%
same,inhibition,[2],89.3%
same,inhibition,[3],99%
same,inhibition,[4],2.4%
same,inhibition,[5],1.31%
same,inhibition,[6],15.3%
same,inhibition,[7],32.5%
same,inhibition,[8],13.8%
same,inhibition,[9],26%
same,inhibition,[10],-4.03%
same,inhibition,[11],9.12%
same,inhibition,[12],4.59%
same,inhibition,[13],3.6%
same,inhibition,[14],4.8%
same,inhibition,[15],18.7%
same,inhibition,[16],12.5%
same,inhibition,[17],48%
Cc1cc(Cl)cc2c1NC(=O)C2=NNc1ccc(S(N)(=O)=O)cc1,inhibition,[1],3.93%
same,inhibition,[2],0.95%
same,inhibition,[3],2.2%
same,inhibition,[4],1.82%
same,inhibition,[5],1.81%
same,inhibition,[6],4.13%
same,inhibition,[7],1.81%
same,inhibition,[8],4.19%
same,inhibition,[9],2.74%
same,inhibition,[10],0.2%
same,inhibition,[11],3.57%
same,inhibition,[12],3.1%
same,inhibition,[13],1.43%
same,inhibition,[14],0.71%
same,inhibition,[15],2.23%
same,inhibition,[16],1.78%
same,inhibition,[17],4.5%
NS(=O)(=O)c1ccc(Nc2cc(-c3cccc(O)c3)n[nH]2)cc1,inhibition,[1],9.19%
same,inhibition,[2],2.39%
same,inhibition,[3],5.84%
same,inhibition,[4],4.04%
same,inhibition,[5],6.29%
same,inhibition,[6],7.97%
same,inhibition,[7],8.05%
same,inhibition,[8],6.98%
same,inhibition,[9],6.29%
same,inhibition,[10],1.44%
same,inhibition,[11],-1.78%
same,inhibition,[12],0.88%
same,inhibition,[13],2.85%
same,inhibition,[14],6.39%
same,inhibition,[15],12.4%
same,inhibition,[16],6.39%
same,inhibition,[17],17.1%
CCn1c(-c2nonc2N)nc2ccc(F)cc21,inhibition,[1],5.61%
same,inhibition,[2],4.26%
same,inhibition,[3],8.39%
same,inhibition,[4],3.33%
same,inhibition,[5],2.76%
same,inhibition,[6],8.45%
same,inhibition,[7],7.77%
same,inhibition,[8],9.84%
same,inhibition,[9],7.05%
same,inhibition,[10],-0.53%
same,inhibition,[11],0.22%
same,inhibition,[12],1.39%
same,inhibition,[13],2.93%
same,inhibition,[14],4.04%
same,inhibition,[15],8.92%
same,inhibition,[16],4.92%
same,inhibition,[17],4.42%
NS(=O)(=O)c1ccc(NC=C2C(=O)Nc3ccc4ncsc4c32)cc1,inhibition,[1],42.4%
same,inhibition,[2],9.65%
same,inhibition,[3],41.5%
same,inhibition,[4],3.29%
same,inhibition,[5],11.9%
same,inhibition,[6],15.4%
same,inhibition,[7],60.5%
same,inhibition,[8],16.6%
same,inhibition,[9],61.2%
same,inhibition,[10],11.6%
same,inhibition,[11],-1.97%
same,inhibition,[12],0.1%
same,inhibition,[13],4.43%
same,inhibition,[14],23.9%
same,inhibition,[15],78.8%
same,inhibition,[16],48.8%
same,inhibition,[17],59.7%
